{"source": "the supplement of paper PMC3334620", "note": "The full ranking holds about 33,000 sequences; the median of “E-score (-0.5 to 0.5)” is about -0.032, and the highest 2% start at about 0.36. The entries come from a sample that favours the highest values as a whole."}
{"molecular_target": "T1, Sko1 (UniProt Q02100)", "T1 sequence": "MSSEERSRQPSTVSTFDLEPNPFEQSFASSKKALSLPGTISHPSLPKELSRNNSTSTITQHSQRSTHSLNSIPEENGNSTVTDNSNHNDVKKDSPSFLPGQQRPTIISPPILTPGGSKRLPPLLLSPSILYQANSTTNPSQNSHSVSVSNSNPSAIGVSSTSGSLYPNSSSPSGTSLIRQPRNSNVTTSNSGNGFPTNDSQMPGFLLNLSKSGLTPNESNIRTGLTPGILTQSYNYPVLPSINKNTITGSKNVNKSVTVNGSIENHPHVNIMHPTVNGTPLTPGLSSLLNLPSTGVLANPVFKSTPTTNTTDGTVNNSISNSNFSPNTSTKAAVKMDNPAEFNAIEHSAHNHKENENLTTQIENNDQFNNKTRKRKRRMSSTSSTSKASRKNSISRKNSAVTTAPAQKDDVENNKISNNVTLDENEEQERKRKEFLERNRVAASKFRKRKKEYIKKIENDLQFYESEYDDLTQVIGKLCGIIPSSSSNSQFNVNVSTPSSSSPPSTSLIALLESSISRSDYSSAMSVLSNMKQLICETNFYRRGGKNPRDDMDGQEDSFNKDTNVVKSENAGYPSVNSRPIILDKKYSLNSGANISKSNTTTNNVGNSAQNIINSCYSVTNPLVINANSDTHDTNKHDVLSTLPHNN", "test": "PBM E-score (8-mer binding enrichment) (E-score (-0.5 to 0.5)); higher = stronger / more preferred TF binding", "settings": "protein concentration: 200 nM; construct: GST-full length", "procedure,_shortened": "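Yeast transcription factors, full-length or as DNA-binding domains, were expressed with a GST tag using PURExpress in vitro transcription/translation. At about 100-200 nM they were applied to universal all-10-mer Agilent arrays, double-stranded by primer extension on fresh or once-stripped slides. Fluorescent anti-GST detected bound protein, and masliner normalised the scans. E-scores for ungapped eight-base words, pooled with reverse complements, came from the Universal PBM Analysis Suite.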"}
{"sequence": "GGTCACAA", "PBM E-score": -0.151}
{"sequence": "ACAGCTGT", "PBM E-score": -0.245}
{"sequence": "CCAATGGA", "PBM E-score": -0.215}
{"sequence": "ACGTCCAT", "PBM E-score": 0.39}
{"sequence": "GGTAGATA", "PBM E-score": 0.0735}
{"sequence": "ATACGAAA", "PBM E-score": 0.346}
{"sequence": "CCACGTAA", "PBM E-score": 0.456}
{"sequence": "ACTAGACT", "PBM E-score": -0.176}
{"sequence": "AAATTACT", "PBM E-score": 0.196}
{"sequence": "AAGTGTCG", "PBM E-score": 0.00605}
{"sequence": "AAAACAGA", "PBM E-score": 0.112}
{"sequence": "ACTCGAAA", "PBM E-score": 0.0248}
{"sequence": "GTCTGCCA", "PBM E-score": -0.00797}
{"sequence": "ACTTATTA", "PBM E-score": 0.157}
{"sequence": "ACCACGGA", "PBM E-score": -0.247}
{"sequence": "GCAGAACC", "PBM E-score": -0.16}
{"sequence": "AGTCACCA", "PBM E-score": -0.269}
{"sequence": "CACTGCAG", "PBM E-score": -0.064}
{"sequence": "AAGACGGA", "PBM E-score": -0.0952}
{"sequence": "ATAATGGA", "PBM E-score": 0.068}
{"sequence": "GAATCATC", "PBM E-score": 0.0732}
{"sequence": "GCGTCAAA", "PBM E-score": 0.274}
{"sequence": "ATGGCGTA", "PBM E-score": 0.449}
{"sequence": "CATCATAA", "PBM E-score": 0.299}
{"sequence": "GATACGAA", "PBM E-score": 0.227}
{"sequence": "ATGACGGG", "PBM E-score": 0.338}
{"sequence": "AATGATGG", "PBM E-score": 0.189}
{"sequence": "GGTCGTAA", "PBM E-score": 0.249}
{"sequence": "AACCAGAA", "PBM E-score": 0.0649}
{"sequence": "ATCACTCA", "PBM E-score": 0.0754}
{"sequence": "AAGTCGAC", "PBM E-score": 0.0592}
{"sequence": "GCGTGATA", "PBM E-score": 0.145}
{"sequence": "TACGCATA", "PBM E-score": 0.368}
{"sequence": "GCGTCGAC", "PBM E-score": 0.0596}
{"sequence": "CCTACGCG", "PBM E-score": 0.117}
{"sequence": "ACTAACTA", "PBM E-score": -0.0162}
{"sequence": "ATTCTATG", "PBM E-score": 0.0207}
{"sequence": "GTACGCAC", "PBM E-score": 0.303}
{"sequence": "CTGGGTTC", "PBM E-score": -0.145}
{"sequence": "ATAATACG", "PBM E-score": 0.376}
{"sequence": "TAGTTACA", "PBM E-score": 0.0798}
{"sequence": "ATGATGTA", "PBM E-score": 0.459}
{"sequence": "CTCCAGGA", "PBM E-score": -0.0718}
{"sequence": "ATTTTGGC", "PBM E-score": 0.11}
{"sequence": "CTGTCGTC", "PBM E-score": 0.21}
{"sequence": "AATGCGTC", "PBM E-score": 0.185}
{"sequence": "AATACGAA", "PBM E-score": 0.324}
{"sequence": "GACGTACC", "PBM E-score": 0.433}
{"sequence": "GGCGTACA", "PBM E-score": -0.0526}
{"sequence": "ATTCGTCC", "PBM E-score": 0.119}
{"sequence": "GATCCTCC", "PBM E-score": -0.264}
{"sequence": "AGTGACGC", "PBM E-score": 0.416}
{"sequence": "AGGTCAAG", "PBM E-score": -0.193}
{"sequence": "CCGGATTC", "PBM E-score": -0.0976}
{"sequence": "ACTTTCGG", "PBM E-score": 0.0182}
{"sequence": "GACACGGA", "PBM E-score": -0.224}
{"sequence": "CTGGCGTC", "PBM E-score": 0.0837}
{"sequence": "CACGTACG", "PBM E-score": 0.406}
{"sequence": "ATAATACA", "PBM E-score": 0.208}
{"sequence": "CCTAAGAG", "PBM E-score": -0.0999}
{"sequence": "AATGGGAC", "PBM E-score": -0.215}
{"sequence": "AGAATGAC", "PBM E-score": 0.377}
{"sequence": "GCTAGCCC", "PBM E-score": -0.26}
{"sequence": "CAATATTA", "PBM E-score": 0.264}
{"sequence": "CCGTACGA", "PBM E-score": 0.0901}
{"sequence": "AGAGCACC", "PBM E-score": -0.328}
{"sequence": "GGGACGAA", "PBM E-score": -0.164}
{"sequence": "AGTGCGTC", "PBM E-score": 0.225}
{"sequence": "CTTGCGGA", "PBM E-score": -0.261}
{"sequence": "GATCAGCA", "PBM E-score": -0.0416}
{"sequence": "GACGAATA", "PBM E-score": 0.297}
{"sequence": "GAACGTAA", "PBM E-score": 0.428}
{"sequence": "GCGTACCA", "PBM E-score": 0.138}
{"sequence": "ACTTAGCG", "PBM E-score": 0.0634}
{"sequence": "CCGTGTGC", "PBM E-score": -0.179}
{"sequence": "CGAGCAAG", "PBM E-score": -0.129}
{"sequence": "CCGGACTC", "PBM E-score": -0.16}
{"sequence": "GTGACGCA", "PBM E-score": 0.457}
{"sequence": "ACCTGCAT", "PBM E-score": -0.13}
{"sequence": "ACGTCAAC", "PBM E-score": 0.469}
{"sequence": "CGATGTAA", "PBM E-score": 0.175}
{"sequence": "CGACATCA", "PBM E-score": 0.355}
{"sequence": "ATTGCGTG", "PBM E-score": 0.419}
{"sequence": "ATGTACTG", "PBM E-score": -0.0689}
{"sequence": "AAAACGAC", "PBM E-score": 0.113}
{"sequence": "AGGTATGC", "PBM E-score": 0.118}
